Assay results: PubChem BioAssay (NCI)
This is part of a sample that, as a whole, favours compounds with a hit. Of some 79,000 tested, about 15% had one in any assay. The source made the active and inactive calls. Rule as the data show it: active = growth inhibition above about 70%; inactive = the rest.

How the values were obtained:
[1] = NCI Yeast Anticancer Drug Screen. Data for the rad52 strain (AID 147);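 also: 0% = growth of vehicle-treated control cultures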; details: S. cerevisiae rad52 mutant growth inhibition, stronger effect = higher value
Outline: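 The repair-mutant yeast strain was incubated with compounds, then growth was read and inhibition derived relative to vehicle.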

[2] = NCI Yeast Anticancer Drug Screen. Data for the wt1 strain (AID 149);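 also: 0% = growth of vehicle-treated wt1 cultures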; details: S. cerevisiae wt1 strain (SPY 50644) growth inhibition, stronger effect = higher value
Outline: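 Yeast wt1 strain exposed to compounds; growth inhibition measured relative to vehicle-treated controls.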

[3] = NCI Yeast Anticancer Drug Screen. Data for the rad50EPP+ strain (AID 151);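 also: 0% = growth of vehicle-treated control cultures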; details: S. cerevisiae rad50 mutant strain, stronger effect = higher value
Outline: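 Vehicle-normalised growth inhibition; rad50EPP+ yeast strain, altered in DNA damage repair, compound-treated.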

[4] = NCI Yeast Anticancer Drug Screen. Data for the rad50 strain (AID 155);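 also: 0% = growth of vehicle-only cultures of the same strain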; details: S. cerevisiae rad50 strain growth inhibition, stronger effect = higher value
Outline: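 Yeast carrying a defined DNA repair defect were exposed to test compounds, and growth was compared with vehicle-treated controls to give percent inhibition.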

[5] = NCI Yeast Anticancer Drug Screen. Data for the mec2-1 strain (AID 157); details: S. cerevisiae mec2-1 strain, stronger effect = higher value
Outline: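 Mutant yeast (mec2-1) grown with compound; growth inhibition relative to vehicle control reported.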

[6] = NCI Yeast Anticancer Drug Screen. Data for the rad14 strain (AID 159);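 also: 0% = growth of vehicle-treated control cultures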; details: S. cerevisiae rad14 strain growth inhibition, stronger effect = higher value
Outline: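 Yeast cells carrying a defined DNA-repair defect were exposed to compounds, and growth inhibition was calculated relative to vehicle-treated control cultures.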

[7] = NCI Yeast Anticancer Drug Screen. Data for the sgs1 mgt1 strain (AID 161);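 also: 0% = growth of cultures given vehicle only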; details: S. cerevisiae sgs1 mgt1 strain, stronger effect = higher value
Outline: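 Percent growth inhibition was derived by comparing compound-exposed mutant yeast with vehicle-exposed cultures. The strain carries alterations in DNA damage repair.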

[8] = NCI Yeast Anticancer Drug Screen. Data for the CLN2oe strain (AID 163);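 also: 0% = growth of vehicle-only control cultures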; details: S. cerevisiae CLN2oe strain, stronger effect = higher value
Outline: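 Compounds are applied to yeast harbouring a defined cell-cycle control change; reduced growth compared with vehicle-treated controls gives the value.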

[9] = NCI Yeast Anticancer Drug Screen. Data for the cln2 rad14 strain (AID 165);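 also: 0% = growth equal to vehicle treated cultures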; details: S. cerevisiae cln2 rad14 strain, stronger effect = higher value
Outline: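 Readout is yeast growth inhibition versus vehicle-treated controls, using a strain with cln2 and rad14 alterations exposed to compound.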

[10] = NCI Yeast Anticancer Drug Screen. Data for the bub3 strain (AID 167); details: S. cerevisiae bub3 mutant strain, stronger effect = higher value
Outline: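 Compounds were applied to a genetically altered yeast strain carrying a cell-cycle control defect. Growth inhibition was scored against vehicle-treated controls.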

[11] = NCI Yeast Anticancer Drug Screen. Data for the wt2 strain (AID 169);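 also: 0% = growth of vehicle-treated yeast cultures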; details: S. cerevisiae wt2 strain growth inhibition, stronger effect = higher value
Outline: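 Against vehicle-treated controls, the growth of yeast exposed to each compound was compared, and the inhibition was recorded.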

[12] = NCI Yeast Anticancer Drug Screen. Data for the mlh1 strain (AID 171);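 also: 0% = growth of vehicle-treated control cultures of the same strain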; details: S. cerevisiae mlh1 strain growth inhibition, stronger effect = higher value
Outline: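 Measured: yeast growth. Reference: vehicle-treated controls. Organism: strain with a defined alteration affecting DNA damage repair or cell cycle control, treated with compound.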

[13] = NCI Yeast Anticancer Drug Screen. Data for the sgs1 strain (AID 173);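 also: 0% = growth of vehicle-only control cultures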; details: S. cerevisiae sgs1 mutant, stronger effect = higher value
Outline: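 Each compound was added to cultures of the altered yeast strain. Growth was recorded, and inhibition was derived by comparison with vehicle controls.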

[14] = NCI Yeast Anticancer Drug Screen. Data for the mlh1 rad18 strain (AID 175); details: S. cerevisiae mlh1 rad18 strain growth inhibition, stronger effect = higher value
Outline: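 Genetically defined yeast (DNA repair-deficient) exposed to compounds; growth inhibition determined relative to vehicle.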

[15] = NCI Yeast Anticancer Drug Screen. Data for the rad18 strain (AID 177); details: S. cerevisiae rad18 mutant growth inhibition, stronger effect = higher value
Outline: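 Vehicle-treated cultures served as the baseline for scoring compound-induced growth inhibition in DNA-repair-mutant yeast.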

[16] = at 5.0 µM (retest, dose inferred, filed as 0.5)
[17] = at 50.0 µM (retest, dose inferred, filed as 5.0)

Measured: growth inhibition

O=[N+]([O-])c1ccc(C=Cc2ccccc2)cc1.[C-]#[O+].[C-]#[O+].[C-]#[O+].[Cr]
active: [1]; at 11.0 µM 70% | [1]; at 33.0 µM 88% | [1]; at 100.0 µM 82% | [2]; at 100.0 µM 79% | [3]; at 33.0 µM 71% | [4]; at 33.0 µM 83% | [4]; [17] 95% | [4]; at 50.0 µM 76.9% | [4]; at 100.0 µM 79% | [5]; at 33.0 µM 71% | [5]; [17] 86% | [5]; at 50.0 µM 79.8% | [5]; at 100.0 µM 72% | [6]; at 33.0 µM 83% | [6]; at 100.0 µM 82% | [7]; [17] 95% | [8]; at 100.0 µM 70% | [9]; [17] 91% | [9]; at 50.0 µM 70.9% | [10]; [17] 91% | [10]; at 100.0 µM 82% | [11]; at 33.0 µM 80% | [11]; at 100.0 µM 83% | [12]; at 100.0 µM 71% | [13]; at 33.0 µM 91% | [13]; at 100.0 µM 88% | [14]; [17] 96% | [15]; at 1.2 µM 70% | [15]; at 3.7 µM 93% | [15]; at 11.0 µM 94% | [15]; at 33.0 µM 89% | [15]; at 100.0 µM 86%
inactive: [1]; at 1.2 µM 8% | [1]; at 3.7 µM 28% | [2]; at 1.2 µM -2% | [2]; at 3.7 µM -1% | [2]; at 11.0 µM 1% | [2]; at 33.0 µM 65% | [3]; at 1.2 µM 10% | [3]; at 3.7 µM 32% | [3]; at 11.0 µM 62% | [3]; at 100.0 µM 67% | [4]; at 1.2 µM 6% | [4]; at 3.7 µM 18% | [4]; [16] 39% | [4]; at 11.0 µM 54% | [5]; at 1.2 µM 0% | [5]; at 3.7 µM 1% | [5]; [16] 5% | [5]; at 11.0 µM 8% | [6]; at 1.2 µM 3% | [6]; at 3.7 µM 12% | [6]; at 11.0 µM 53% | [7]; [16] 44% | [7]; at 50.0 µM 66% | [8]; at 1.2 µM -3% | [8]; at 3.7 µM -9% | [8]; at 11.0 µM -16% | [8]; at 33.0 µM 69% | [9]; [16] 10% | [10]; at 1.2 µM 2% | [10]; at 3.7 µM 10% | [10]; [16] -19% | [10]; at 11.0 µM 2% | [10]; at 33.0 µM 67% | [10]; at 50.0 µM 69.5% | [11]; at 1.2 µM -1% | [11]; at 3.7 µM -1% | [11]; at 11.0 µM 7% | [12]; at 1.2 µM -1% | [12]; at 3.7 µM -1% | [12]; at 11.0 µM 9% | [12]; at 33.0 µM 65% | [13]; at 1.2 µM 9% | [13]; at 3.7 µM 30% | [13]; at 11.0 µM 66% | [14]; [16] 68% | [14]; at 50.0 µM 62.1%
